ssDAF12 agonist – S. stercoralis DAF-12 nuclear receptor activators, primary screen, cell-based, luminescence, HEK293, GRIP1 co-expression, lit1-tk-luc; HEK293 ssDAF-12/GRIP1 lit1-tk-luc reporter; % of 3 µM dafachronic acid response; activation, % at 6.8 µM; actives 1% (n = 370,000); AID 652126, 2013;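 active means activation above the mean over all tested compounds plus 3 SD, cut at about 0.9% in these data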
hcDAF-12 act – H. contortus DAF-12 nuclear receptor activators, primary screen, cell-based, luminescence, HEK293, lit1-tk-luc reporter. activation, % at 6.8 µM. HEK293 hcDAF-12 lit1-tk-luc reporter; 0% DMSO, 100% Δ7-dafachronic acid. actives 1.4% (n = 370,000);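 active means activation above the mean of all tested compounds plus 3 SD, cut at about 5.5% in these data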
DAX1 inh-1 – DAX1 (NR0B1) inhibitors on StAR promoter, primary screen, cell-based, luminescence, SF-1 (NR5A1), full-length DAX-1; HEK293T StAR-luciferase reporter, SF-1/DAX-1 repression relief; inhibition, % at 6.8 µM; actives 1.1% (n = 370,000);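 active means inhibition above the mean over all tested compounds plus 3 SD, cut at about 3.6% in these data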;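 further: higher inhibition means more luminescence from relief of DAX-1 repression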
DAX1 inh-2 – DAX1 (NR0B1) inhibitors, primary screen, cell-based, HEK293, Gal4-DAX1, luciferase luminescence | actives 0.99% (n = 340,000) | inhibition, % at 6.75 µM | Nuclear receptor subfamily 0 group B member 1 (Homo sapiens), P51843 | HEK293 Gal4-DAX1 luciferase reporter;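 active means inhibition above the mean over all tested compounds plus 3 SD, cut at about 4.2% in these data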;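 further: inhibition shows as a rise in luminescence from relieved DAX1 repression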
Target sequence (P51843 207-470 limits assumed): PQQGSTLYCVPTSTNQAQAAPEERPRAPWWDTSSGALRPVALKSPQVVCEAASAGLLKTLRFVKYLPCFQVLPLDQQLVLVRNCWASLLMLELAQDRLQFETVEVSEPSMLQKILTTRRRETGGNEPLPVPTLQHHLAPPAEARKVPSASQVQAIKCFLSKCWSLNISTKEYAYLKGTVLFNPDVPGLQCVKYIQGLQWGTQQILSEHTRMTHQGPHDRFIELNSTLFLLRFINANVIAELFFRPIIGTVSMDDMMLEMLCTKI
hgDAF12 agonist – H. glycines DAF-12 receptor agonists, primary screen, cell-based, luminescence, HEK293, GAL4 fusion, UAS-luciferase. HEK293 GAL4-hgDAF12 UAS-luciferase reporter, agonist luminescence; normalized to butyrate control. activation, % at 6.8 µM. Nuclear hormone receptor DAF-12 (Heterodera glycines), GAL4 fusion. AID 687014, 2013. actives 1.8% (n = 370,000);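 active means activation above a cutoff set at the mean of all screened compounds plus 3 SD, cut at about 10% in these data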
A number is an active result; – = inactive; · = no result shown. Sampled rows, rich in hits. Any-hit rate of the full collection: about 4.1%.

SMILES	ssDAF12 agonist	hcDAF-12 act	DAX1 inh-1	DAX1 inh-2	hgDAF12 agonist
CCOCCCNC(=O)c1ccc2c(c1)N=C(CC)c1cc(Br)ccc1S2	–	–	4.2	–	–
Cc1cccc(N2CCN(C(=O)c3ccc(NC4=NC5CS(=O)(=O)CC5S4)cc3)CC2C)c1 (stereo not drawn)	–	–	–	–	–
N#C/C(=C\c1ccccc1C(=O)O)c1nc2ccccc2[nH]1	–	–	–	4.4	–
O=C(CSc1nnc(-c2cccc(F)c2)o1)N1CCCC1	–	–	–	–	–
Cc1cccc(NC(=O)NCc2ccc3c(c2)OCO3)c1	–	–	4.4	–	–
CCN(CC(=O)Nc1cccc(OC)c1)CC(=O)Nc1ccc(C)cc1Cl	–	–	–	–	–
CCOc1ccc(-n2c(=O)c3ccccc3c3ccccc3c2=O)cc1	–	–	–	4.9	–
O=C(OCC(=O)N1CCCCC1)c1c[nH]c2ccccc12	–	–	–	–	–
Cn1c(N2CCN(C(=O)NC34CC5CC(CC(C5)C3)C4)CC2)nc2ccccc21	–	–	–	–	–
COn1c(-c2ccccc2)nc2ccc(Cl)cc21	–	–	–	–	12
Cc1cc(C)cc(NC(=O)CSc2nc(=O)n3cc(C)ccc3n2)c1	–	–	–	–	–
C#CCSc1nnc(-c2ccc([N+](=O)[O-])cc2)o1	–	–	–	–	12
Cc1cccc(C)c1-n1nnnc1C1(C)CCC(=O)N1Cc1cccc(C(F)(F)F)c1 (stereo not drawn)	–	–	–	·	–
O=C(NNS(=O)(=O)c1ccc(Br)cc1)c1csnn1	–	–	–	5.1	–
COc1ccc(CCNC(=O)C/C(C)=N/NC(=O)C23CC4CC(CC(C4)C2)C3)cc1OC	0.9	–	–	–	–
COC(=O)[C@]12C=CCN1[C@@H](c1ccc(OC)c(OC)c1)c1c(c3ccccc3n1S(=O)(=O)c1ccc(C)cc1)C2	–	5.8	–	·	–
Cc1ccc(SCC(=O)Nc2ccc(N3CCN(c4ccccc4)CC3)c(F)c2)cc1	–	–	–	–	–
CC(=O)c1ccc(-n2ccnc2)cc1	–	–	–	–	–
O=C(NCc1ccco1)C(Cc1ccccc1)N1C(=O)c2ccccc2C1=O (stereo not drawn)	–	6.3	–	–	–
c1cncc(CSc2ccc(-c3cccs3)nn2)c1	–	–	–	–	12
CC(=O)O[C@H]1C=C[C@@H](NC(=O)OC(C)(C)C)C1	–	–	–	·	–
O=C(Nc1ccc2c(c1)OCO2)c1ccc(CO)cc1	–	–	4.2	–	–
c1ccc(-c2ccc(-c3nc(-c4ccccn4)no3)cc2)cc1	–	–	–	–	–
Nc1[nH]c(C(=O)c2ccc(Cl)cc2)c(-c2ccc(Br)cc2)c1C(=O)NCCc1c[nH]c2ccccc12	1.0	–	–	·	–
COc1cc(CCNC2=CC(=O)c3ncccc3C2=O)ccc1O	–	–	–	–	–
SMILES	ssDAF12 agonist	hcDAF-12 act	DAX1 inh-1	DAX1 inh-2	hgDAF12 agonist
Cc1ccc(NC(=O)CCNC(=O)c2ccccc2Cl)nc1	–	–	–	–	–
O=Cc1ccc(OCc2ccc3ccccc3c2)cc1	–	–	–	–	12
CN(C)c1nc(N/N=C/c2c[nH]c3ccccc23)nc(N2CCOCC2)n1	1.2	–	–	–	–
O=C(Nc1ccc(F)cc1)Nc1nc2ncccn2c1-c1ccc(F)cc1	–	–	–	·	–
O=C(N/N=C/c1ccc2c(c1)OCO2)c1ccc2c(c1)OCCO2	–	–	–	–	13
Cc1cccnc1NC(=O)CCCNC(=O)c1ccc(Cl)cc1	–	–	–	–	–
CCn1c(COc2ccc(Cl)cc2)nnc1SCC(=O)Nc1ccc(Oc2ccccc2)cc1	–	–	–	·	–
O=C(CNc1cccc2ccccc12)N/N=C/c1ccc(C(=O)O)cc1	1.0	–	–	–	–
COc1ccc(NC(=O)CCCn2c(=O)oc3ccccc32)cc1Cl	–	6.4	–	–	–
CN(C)CCCNC(=O)C[C@@H]1CC[C@@H]2[C@H](COc3ccc(NC(=O)c4cccc(F)c4)cc3C(=O)N2C)O1	–	–	–	·	–
CC1CCN(S(=O)(=O)c2ccc3c(c2)NC(=O)CS3)CC1	–	–	–	–	–
O=S1(=O)c2ccccc2-c2c(nnn2Cc2ccccc2)CN1C1CC1	–	–	–	·	–
COc1ccc(NC(=O)/C=C/c2cccc(F)c2)cn1	–	–	–	–	13
COC1=C[C@H](C(=O)NCc2ccc(OC)cc2)C(C)C(c2ccccc2)CC1=O (stereo partly drawn)	–	–	–	·	–
CCOC(=O)c1c(Nc2ccc(OC)cc2)n[nH]c1C	–	–	4.3	·	–
CC1(NC(=O)Nc2cccc(Br)c2)CCS(=O)(=O)C1 (stereo not drawn)	–	–	–	5.2	–
Clc1ccc(Nc2nnc(-c3ccc4c(c3)OCO4)o2)cc1	–	–	3.9	·	–
Cc1nc2nc(-c3cccnc3)nn2c(C)c1Cl	–	–	–	–	–
C/C(CC(=O)Nc1ccc2c(c1)OCCO2)=N\NC(=O)c1cccc(O)c1	–	–	–	6.4	–
CCOC(=O)CCCNC(=O)OCCCN1CCC2(CCC(c3ccccc3)CC2)C1=O (stereo not drawn)	–	–	–	·	–
Cc1ccc(C(=O)Nc2ncn[nH]2)cc1	–	–	–	–	–
O=C(c1ccc(CS(=O)(=O)c2ccc(Br)cc2)o1)N1CCCC1	–	–	–	–	–
CCOc1ccccc1-c1ccc(C(=O)NCc2ccccc2)o1	–	–	–	7.3	–
COc1ccc(OC)c(/C=C/C(=O)NC2=NCCS2)c1	–	–	–	–	–
O=C(CSc1ccc(-c2ccccn2)nn1)c1ccccc1	–	–	–	4.6	–
O=C(CNC(=O)c1ccc(Cl)cc1Cl)OCCOc1ccccc1	–	–	3.9	–	–
CCN(CC)S(=O)(=O)c1ccc(-c2nnc(SCC(=O)Nc3nc(C)cs3)o2)cc1	–	–	–	–	–
CNS(=O)(=O)c1cn(CC(=O)NCc2cccc(OC)c2)cc1S(=O)(=O)NC	–	5.8	–	–	–
COc1ccc2nc(SC)c(C#N)cc2c1	–	–	–	–	–
